Here are results for one sequence from paper PMC7862700, “An all-to-all approach to the identification of sequence-specific readers for epigenetic DNA modifications on cytosine”.

Holding throughout (test): DAPPL (digital affinity profiling via proximity ligation, sequencing); 10 mM Tris-HCl pH 7.5, 50 mM NaCl, 1 mM DTT, 4% glycerol, room temperature, 30 min; GST-TFs on glutathione beads, 16-mer random dsDNA library, 0.1% formaldehyde crosslink after washing; high values mean tight binding
One experiment has as its target T1, FEV (Homo sapiens, UniProt Q99581 1-238).
T1 sequence: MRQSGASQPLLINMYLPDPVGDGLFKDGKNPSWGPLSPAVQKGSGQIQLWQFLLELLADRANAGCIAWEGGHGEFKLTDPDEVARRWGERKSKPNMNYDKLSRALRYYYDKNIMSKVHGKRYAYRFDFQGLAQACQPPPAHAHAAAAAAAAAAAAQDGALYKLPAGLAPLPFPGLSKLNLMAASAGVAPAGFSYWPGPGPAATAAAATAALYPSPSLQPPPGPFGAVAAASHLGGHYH
The conditions noted are these: protein: recombinant; tags: N-terminal GST; dsDNA, one strand shown. The essentials: (§1)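 Each value of binding signal is a hexamer's read frequency for a factor divided by the same hexamer's frequency in the tag-only sample. Barcoded, bead-captured GST fusions of human transcription factors made in yeast were pooled with that sample and incubated with 200 nmole of a random double-stranded 16-mer DNA library in Tris/NaCl/DTT/glycerol buffer at room temperature for 30 min. Washing, 0.1% formaldehyde crosslinking, proximity ligation, PCR and Illumina NextSeq500 sequencing followed.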

The target of the next experiment is ETV5 (Homo sapiens, UniProt P41161 1-510). The note with it: protein: recombinant; tags: N-terminal GST; dsDNA, one strand shown. A digest of the protocol: as §1
Sequence of ETV5 (P41161 whole entry): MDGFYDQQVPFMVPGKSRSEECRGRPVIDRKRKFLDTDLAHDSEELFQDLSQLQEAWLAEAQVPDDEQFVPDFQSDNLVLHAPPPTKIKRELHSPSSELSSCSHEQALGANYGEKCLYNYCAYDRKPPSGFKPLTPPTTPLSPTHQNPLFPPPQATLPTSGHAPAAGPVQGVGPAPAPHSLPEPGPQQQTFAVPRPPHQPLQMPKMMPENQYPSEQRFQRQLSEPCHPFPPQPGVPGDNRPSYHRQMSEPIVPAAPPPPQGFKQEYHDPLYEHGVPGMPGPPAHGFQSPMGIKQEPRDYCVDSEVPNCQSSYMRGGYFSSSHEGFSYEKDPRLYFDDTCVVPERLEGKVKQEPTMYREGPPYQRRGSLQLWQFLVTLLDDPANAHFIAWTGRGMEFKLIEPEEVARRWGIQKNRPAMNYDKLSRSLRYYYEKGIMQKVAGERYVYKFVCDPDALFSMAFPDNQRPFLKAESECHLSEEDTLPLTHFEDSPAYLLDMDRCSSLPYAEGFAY
Another experiment concerns the target HSF1 (Homo sapiens, UniProt Q00613 1-529). The note with it: protein: recombinant; tags: N-terminal GST; chain copies: 3; dsDNA, one strand shown. The essentials:
as §1

Another experiment deals with T2, SPIC (Homo sapiens, UniProt Q8N5J4 1-248).
T2 sequence: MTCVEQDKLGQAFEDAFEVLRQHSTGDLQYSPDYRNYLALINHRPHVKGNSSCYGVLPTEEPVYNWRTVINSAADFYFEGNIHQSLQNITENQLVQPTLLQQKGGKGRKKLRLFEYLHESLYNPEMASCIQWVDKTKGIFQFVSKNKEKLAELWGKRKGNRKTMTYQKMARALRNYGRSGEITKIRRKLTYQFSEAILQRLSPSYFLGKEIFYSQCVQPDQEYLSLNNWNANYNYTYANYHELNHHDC
The note with it: protein: recombinant; tags: N-terminal GST; dsDNA, one strand shown. The essentials: as §1

The next experiment deals with ELF4 (Homo sapiens, UniProt Q99607 1-663). The note with it: protein: recombinant; tags: N-terminal GST; dsDNA, one strand shown. The essentials:
as §1

The target of the next experiment is T3, ELK4 (Homo sapiens, UniProt P28324-2 1-405).
T3 sequence: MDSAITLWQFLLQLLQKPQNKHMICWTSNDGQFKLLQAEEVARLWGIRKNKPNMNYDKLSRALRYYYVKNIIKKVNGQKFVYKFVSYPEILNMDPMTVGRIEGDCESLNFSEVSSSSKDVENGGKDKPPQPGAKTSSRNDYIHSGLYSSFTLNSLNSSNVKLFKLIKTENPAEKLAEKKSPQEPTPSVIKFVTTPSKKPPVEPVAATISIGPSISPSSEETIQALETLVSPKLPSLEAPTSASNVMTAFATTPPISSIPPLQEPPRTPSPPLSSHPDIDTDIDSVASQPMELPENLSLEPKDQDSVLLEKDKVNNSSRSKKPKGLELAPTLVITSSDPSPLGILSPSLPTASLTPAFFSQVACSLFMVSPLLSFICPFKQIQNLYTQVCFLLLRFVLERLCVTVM
The note with it: protein: recombinant; tags: N-terminal GST; dsDNA, one strand shown. A digest of the protocol:
as §1

For a further experiment, the target named is T4, ETV2 (Homo sapiens, UniProt O00321 1-342).
T4 sequence: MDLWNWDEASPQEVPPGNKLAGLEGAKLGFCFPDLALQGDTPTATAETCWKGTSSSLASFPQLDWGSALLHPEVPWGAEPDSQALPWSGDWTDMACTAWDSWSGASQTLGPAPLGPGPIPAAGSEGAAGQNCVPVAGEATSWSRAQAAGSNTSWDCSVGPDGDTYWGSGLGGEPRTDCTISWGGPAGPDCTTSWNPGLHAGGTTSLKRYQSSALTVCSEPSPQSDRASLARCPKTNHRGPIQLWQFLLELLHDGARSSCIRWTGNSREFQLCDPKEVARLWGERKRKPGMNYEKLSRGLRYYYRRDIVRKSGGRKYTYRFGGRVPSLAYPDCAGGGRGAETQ
The note with it: protein: recombinant; tags: N-terminal GST; dsDNA, one strand shown. A digest of the protocol:
as §1

The next experiment concerns the target T5, ELF3 (Homo sapiens, UniProt P78545 1-371).
T5 sequence: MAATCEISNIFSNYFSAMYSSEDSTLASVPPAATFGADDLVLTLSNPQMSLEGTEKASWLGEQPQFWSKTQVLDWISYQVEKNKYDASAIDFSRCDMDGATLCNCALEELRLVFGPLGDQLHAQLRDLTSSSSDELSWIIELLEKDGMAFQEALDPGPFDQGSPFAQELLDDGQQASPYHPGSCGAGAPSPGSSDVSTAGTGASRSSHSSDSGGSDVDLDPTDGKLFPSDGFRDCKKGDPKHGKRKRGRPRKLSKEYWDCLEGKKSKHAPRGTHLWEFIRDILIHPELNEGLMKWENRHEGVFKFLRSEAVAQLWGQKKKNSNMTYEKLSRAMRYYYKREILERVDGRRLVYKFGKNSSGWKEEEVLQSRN
The note with it: protein: recombinant; tags: N-terminal GST; dsDNA, one strand shown. The essentials:
as §1

The target in the next experiment is CRX (Homo sapiens, UniProt O43186 1-299). The conditions noted are these: protein: recombinant; tags: N-terminal GST; dsDNA, one strand shown. The essentials:
as §1

For the next experiment, the target named is ETV1 (Homo sapiens, UniProt P50549 1-477). The conditions noted are these: protein: recombinant; tags: N-terminal GST; dsDNA, one strand shown. A digest of the protocol: as §1
Sequence of ETV1 (P50549 whole entry): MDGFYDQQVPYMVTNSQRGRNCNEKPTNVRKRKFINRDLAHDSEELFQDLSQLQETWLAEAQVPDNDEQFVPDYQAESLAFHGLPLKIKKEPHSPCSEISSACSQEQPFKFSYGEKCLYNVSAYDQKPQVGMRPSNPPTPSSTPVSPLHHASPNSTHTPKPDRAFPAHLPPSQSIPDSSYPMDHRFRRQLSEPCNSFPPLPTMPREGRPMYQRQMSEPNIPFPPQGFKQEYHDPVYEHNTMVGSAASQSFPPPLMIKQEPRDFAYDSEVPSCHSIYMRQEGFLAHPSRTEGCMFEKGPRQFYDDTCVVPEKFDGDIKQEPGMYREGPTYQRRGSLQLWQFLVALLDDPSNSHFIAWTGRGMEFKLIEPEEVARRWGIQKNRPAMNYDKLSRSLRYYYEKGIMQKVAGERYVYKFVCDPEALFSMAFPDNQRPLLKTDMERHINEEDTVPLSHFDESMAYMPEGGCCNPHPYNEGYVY
The target of another experiment is T6, ERF (Homo sapiens, UniProt P50548 1-548).
T6 sequence: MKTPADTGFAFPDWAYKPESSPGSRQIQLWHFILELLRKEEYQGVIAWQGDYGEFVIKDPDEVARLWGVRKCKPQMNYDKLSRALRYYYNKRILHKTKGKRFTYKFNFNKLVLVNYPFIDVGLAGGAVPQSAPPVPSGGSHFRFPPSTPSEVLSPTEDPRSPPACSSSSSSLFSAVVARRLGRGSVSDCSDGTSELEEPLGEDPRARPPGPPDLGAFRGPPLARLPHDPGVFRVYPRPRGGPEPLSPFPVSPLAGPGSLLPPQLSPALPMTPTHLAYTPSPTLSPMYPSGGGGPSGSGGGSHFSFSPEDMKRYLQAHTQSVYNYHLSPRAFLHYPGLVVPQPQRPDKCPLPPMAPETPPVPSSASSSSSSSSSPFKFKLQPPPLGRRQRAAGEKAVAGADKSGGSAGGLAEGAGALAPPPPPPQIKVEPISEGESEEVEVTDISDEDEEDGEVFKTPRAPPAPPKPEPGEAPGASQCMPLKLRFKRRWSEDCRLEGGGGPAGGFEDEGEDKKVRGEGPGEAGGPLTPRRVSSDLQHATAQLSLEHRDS
The conditions noted are these: protein: recombinant; tags: N-terminal GST; dsDNA, one strand shown. The essentials: as §1

The next experiment has as its target T7, ETV3L (Homo sapiens, UniProt Q6ZN32 1-361).
T7 sequence: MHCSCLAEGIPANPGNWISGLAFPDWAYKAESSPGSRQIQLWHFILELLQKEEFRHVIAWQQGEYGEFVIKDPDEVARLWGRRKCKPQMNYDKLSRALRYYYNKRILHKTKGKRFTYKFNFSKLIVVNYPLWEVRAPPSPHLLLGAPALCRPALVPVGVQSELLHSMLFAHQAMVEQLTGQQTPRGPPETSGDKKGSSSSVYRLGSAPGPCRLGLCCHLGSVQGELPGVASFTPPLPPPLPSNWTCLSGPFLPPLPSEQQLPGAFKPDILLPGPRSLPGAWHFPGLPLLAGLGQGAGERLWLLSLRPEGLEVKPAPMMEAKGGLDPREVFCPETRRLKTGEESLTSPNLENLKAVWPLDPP
The conditions noted are these: protein: recombinant; tags: N-terminal GST; dsDNA, one strand shown. A digest of the protocol:
as §1

A further experiment deals with T8, ETS2 (Homo sapiens, UniProt P15036 1-469).
T8 sequence: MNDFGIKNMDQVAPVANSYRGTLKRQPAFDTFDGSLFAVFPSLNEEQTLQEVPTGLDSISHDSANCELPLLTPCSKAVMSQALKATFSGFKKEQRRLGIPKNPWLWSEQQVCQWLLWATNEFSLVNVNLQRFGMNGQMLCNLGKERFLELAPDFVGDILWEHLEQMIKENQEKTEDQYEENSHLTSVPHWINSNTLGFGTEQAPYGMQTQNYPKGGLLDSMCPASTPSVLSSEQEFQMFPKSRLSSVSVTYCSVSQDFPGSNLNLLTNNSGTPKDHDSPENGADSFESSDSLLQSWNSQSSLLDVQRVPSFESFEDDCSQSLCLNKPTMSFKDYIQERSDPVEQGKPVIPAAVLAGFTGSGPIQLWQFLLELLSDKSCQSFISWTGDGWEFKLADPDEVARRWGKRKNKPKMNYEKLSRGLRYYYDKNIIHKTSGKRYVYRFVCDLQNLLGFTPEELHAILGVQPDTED
The conditions noted are these: protein: recombinant; tags: N-terminal GST; dsDNA, one strand shown. A digest of the protocol:
as §1

The target in another experiment is T9, SPDEF (Homo sapiens, UniProt O95238 1-335).
T9 sequence: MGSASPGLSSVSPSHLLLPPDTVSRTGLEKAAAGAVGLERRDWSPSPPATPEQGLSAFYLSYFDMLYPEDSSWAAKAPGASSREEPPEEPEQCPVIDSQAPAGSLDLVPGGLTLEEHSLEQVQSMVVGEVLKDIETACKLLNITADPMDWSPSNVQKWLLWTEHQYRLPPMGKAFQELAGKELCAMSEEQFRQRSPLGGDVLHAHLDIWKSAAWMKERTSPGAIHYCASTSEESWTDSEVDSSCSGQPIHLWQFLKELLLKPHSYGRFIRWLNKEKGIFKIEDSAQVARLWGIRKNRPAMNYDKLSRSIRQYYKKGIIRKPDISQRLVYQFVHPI
The conditions noted are these: protein: recombinant; tags: N-terminal GST; dsDNA, one strand shown. The essentials: as §1

A further experiment has as its target T10, ETV7 (Homo sapiens, UniProt Q9Y603 1-341).
T10 sequence: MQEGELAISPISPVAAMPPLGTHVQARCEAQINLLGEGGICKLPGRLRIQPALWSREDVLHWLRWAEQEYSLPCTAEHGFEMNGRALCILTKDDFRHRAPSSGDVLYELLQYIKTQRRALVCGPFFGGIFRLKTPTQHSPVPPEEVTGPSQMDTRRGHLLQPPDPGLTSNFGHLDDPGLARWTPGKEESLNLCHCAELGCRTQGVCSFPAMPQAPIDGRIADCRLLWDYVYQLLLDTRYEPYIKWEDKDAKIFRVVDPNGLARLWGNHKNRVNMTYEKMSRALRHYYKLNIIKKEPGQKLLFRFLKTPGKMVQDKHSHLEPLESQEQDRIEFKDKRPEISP
The conditions noted are these: protein: recombinant; tags: N-terminal GST; dsDNA, one strand shown. A digest of the protocol:
as §1

A further experiment deals with T11, ELF5 (Homo sapiens, UniProt Q9UKW6-2 1-255).
T11 sequence: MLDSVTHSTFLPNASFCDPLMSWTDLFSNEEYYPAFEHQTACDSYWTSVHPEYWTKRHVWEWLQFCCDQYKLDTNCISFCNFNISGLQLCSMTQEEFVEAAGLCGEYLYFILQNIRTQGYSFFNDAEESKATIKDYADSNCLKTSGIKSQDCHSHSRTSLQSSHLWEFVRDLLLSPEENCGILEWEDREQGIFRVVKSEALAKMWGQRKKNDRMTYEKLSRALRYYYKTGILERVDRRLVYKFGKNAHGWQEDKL
The conditions noted are these: protein: recombinant; tags: N-terminal GST; dsDNA, one strand shown. The essentials: as §1

Another experiment concerns the target T12, ETV3 (Homo sapiens, UniProt P41162-2 1-143).
T12 sequence: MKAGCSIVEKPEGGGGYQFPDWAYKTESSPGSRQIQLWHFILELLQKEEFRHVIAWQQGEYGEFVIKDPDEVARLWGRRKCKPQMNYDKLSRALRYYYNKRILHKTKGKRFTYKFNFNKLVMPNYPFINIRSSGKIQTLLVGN
The note with it: protein: recombinant; tags: N-terminal GST; dsDNA, one strand shown. A digest of the protocol:
as §1

A further experiment has as its target ETV6 (Homo sapiens, UniProt P41212 1-452). The note with it: protein: recombinant; tags: N-terminal GST; dsDNA, one strand shown. The essentials: as §1

Sequence of ETV6 (P41212 whole entry): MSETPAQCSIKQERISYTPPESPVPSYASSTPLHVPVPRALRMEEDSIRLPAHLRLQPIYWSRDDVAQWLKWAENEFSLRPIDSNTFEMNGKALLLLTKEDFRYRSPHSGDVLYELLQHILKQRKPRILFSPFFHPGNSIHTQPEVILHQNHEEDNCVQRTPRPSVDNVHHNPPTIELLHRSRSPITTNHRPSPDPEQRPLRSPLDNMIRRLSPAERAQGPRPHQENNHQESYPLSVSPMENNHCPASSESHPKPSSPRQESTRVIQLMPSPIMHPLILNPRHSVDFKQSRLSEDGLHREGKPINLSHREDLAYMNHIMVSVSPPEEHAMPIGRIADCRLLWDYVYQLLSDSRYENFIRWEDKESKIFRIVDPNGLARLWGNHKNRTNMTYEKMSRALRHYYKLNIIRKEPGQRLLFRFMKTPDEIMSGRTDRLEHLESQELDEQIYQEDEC
Sequence of CRX (O43186 whole entry): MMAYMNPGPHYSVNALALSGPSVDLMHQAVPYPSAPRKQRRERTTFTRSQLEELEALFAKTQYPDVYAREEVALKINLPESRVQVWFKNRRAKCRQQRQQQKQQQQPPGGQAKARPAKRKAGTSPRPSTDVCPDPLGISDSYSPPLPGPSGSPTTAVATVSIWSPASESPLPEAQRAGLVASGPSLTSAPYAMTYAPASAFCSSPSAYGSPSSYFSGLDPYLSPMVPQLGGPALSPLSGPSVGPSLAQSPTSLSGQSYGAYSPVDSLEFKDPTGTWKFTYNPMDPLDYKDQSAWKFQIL
Sequence of ELF4 (Q99607 whole entry): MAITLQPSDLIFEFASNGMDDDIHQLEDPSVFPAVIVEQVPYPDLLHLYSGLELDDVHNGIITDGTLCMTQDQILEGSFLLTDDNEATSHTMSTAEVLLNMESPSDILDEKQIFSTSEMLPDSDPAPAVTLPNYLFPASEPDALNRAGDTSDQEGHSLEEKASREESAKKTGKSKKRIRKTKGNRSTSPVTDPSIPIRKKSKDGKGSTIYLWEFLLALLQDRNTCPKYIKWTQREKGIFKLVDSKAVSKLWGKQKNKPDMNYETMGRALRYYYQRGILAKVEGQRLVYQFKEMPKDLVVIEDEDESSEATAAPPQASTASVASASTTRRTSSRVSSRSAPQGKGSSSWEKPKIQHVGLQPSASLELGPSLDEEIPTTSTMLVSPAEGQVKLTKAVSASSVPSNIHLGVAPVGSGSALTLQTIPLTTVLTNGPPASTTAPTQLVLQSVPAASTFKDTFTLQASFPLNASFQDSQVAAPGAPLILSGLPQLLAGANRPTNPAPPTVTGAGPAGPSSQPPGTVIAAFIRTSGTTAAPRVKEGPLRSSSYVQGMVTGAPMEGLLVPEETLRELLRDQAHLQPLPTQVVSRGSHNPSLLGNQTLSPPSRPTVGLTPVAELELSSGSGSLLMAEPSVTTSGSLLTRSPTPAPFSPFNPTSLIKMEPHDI
Sequence of HSF1 (Q00613 whole entry): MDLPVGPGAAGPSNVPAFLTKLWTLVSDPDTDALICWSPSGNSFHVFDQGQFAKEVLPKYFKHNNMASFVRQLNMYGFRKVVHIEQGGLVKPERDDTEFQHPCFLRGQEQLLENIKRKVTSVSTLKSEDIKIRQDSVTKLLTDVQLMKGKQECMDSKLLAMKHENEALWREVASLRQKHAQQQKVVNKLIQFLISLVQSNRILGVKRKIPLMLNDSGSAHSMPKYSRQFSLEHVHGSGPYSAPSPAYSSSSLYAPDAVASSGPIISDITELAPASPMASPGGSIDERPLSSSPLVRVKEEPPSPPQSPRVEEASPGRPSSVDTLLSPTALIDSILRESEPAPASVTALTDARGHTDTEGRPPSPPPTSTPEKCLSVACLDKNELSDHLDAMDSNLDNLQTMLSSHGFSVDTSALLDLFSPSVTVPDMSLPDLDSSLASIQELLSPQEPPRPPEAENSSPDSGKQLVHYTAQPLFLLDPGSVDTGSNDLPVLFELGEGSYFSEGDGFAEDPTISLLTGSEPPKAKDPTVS

On to CTCGTC, for which the binding signal with FEV is 1.31 fold enrichment (6-mer frequency, TF over GST control); with ETV5, 1.31 fold enrichment (6-mer frequency, TF over GST control); in the experiment with HSF1 it was 1.22 fold enrichment (6-mer frequency, TF over GST control); with SPIC it was 1.37 fold enrichment (6-mer frequency, TF over GST control); with ELF4, 1.42 fold enrichment (6-mer frequency, TF over GST control); in the experiment with ELK4, 1.57 fold enrichment (6-mer frequency, TF over GST control). In addition, the binding signal is 1.25 fold enrichment (6-mer frequency, TF over GST control) with ETV2; 1.47 fold enrichment (6-mer frequency, TF over GST control) with ELF3; 1.02 fold enrichment (6-mer frequency, TF over GST control) with CRX; 1.45 fold enrichment (6-mer frequency, TF over GST control) with ETV1; 1.4 fold enrichment (6-mer frequency, TF over GST control) in the experiment with ERF; 1.24 fold enrichment (6-mer frequency, TF over GST control) in the experiment with ETV3L. Also, the binding signal in the experiment with ETS2 was 1.46 fold enrichment (6-mer frequency, TF over GST control); with SPDEF it was 1.35 fold enrichment (6-mer frequency, TF over GST control); with ETV7, 1.46 fold enrichment (6-mer frequency, TF over GST control); with ELF5 it was 1.32 fold enrichment (6-mer frequency, TF over GST control); in the experiment with ETV3, 1.34 fold enrichment (6-mer frequency, TF over GST control); in the experiment with ETV6, 1.46 fold enrichment (6-mer frequency, TF over GST control).
